This excerpt belongs to a sample that is enriched for hits.
SARS PLP yeast: inhibitors of SARS-CoV papain-like protease in yeast; AID 485353; S. cerevisiae expressing SARS-CoV PLpro, growth rescue; 330,000 compounds, 0.19% hits; Potency, µM (doses to about 32.9 µM), actives largely listed as activators; calls by dose curve; note: nearly all actives have a fitted effect of over 55% in size
Shiga inhibitor: blocks Shiga toxin action in Vero cells. inhibition, % at 38.7 µM. AID 2315. 290,000 compounds, 9.2% hits. Vero cells, Shiga toxin protein synthesis inhibition reporter; in the data active = inhibition mostly above about 28%, no sharp cut-off; inactive = mostly below about 43%
TbPYK inhibitor: T. brucei pyruvate kinase inhibition. TbPYK enzyme, Kinase-Glo Plus ATP luminescence, 45 min. 410,000 compounds, 0.12% hits. Potency, µM (series often up to 76.8 µM), actives largely listed as inhibitors. AID 624173; note: nearly all actives have a fitted effect of over 50% in size
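Luminescent Kinase-Glo Plus end-point after 45 min room-temperature reaction of T. brucei pyruvate kinase started with 130 uM ADP (final). Buffer TEA 50 mM pH 7.2 with KCl, MgCl2, BSA, Tween-20; titration-based qHTS with fitted concentration-effect curves.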
NS1 function inh: blocks influenza NS1 protein function. Potency, µM (series often up to 46.1 µM). 270,000 compounds, 0.4% hits. AID 2326; calls by dose curve; note: actives are rising curves; nearly all actives have a fitted effect of over 50% in size
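Read-out: OD600 growth recovery of NS1-expressing budding yeast. Cells grown overnight at 30C in -URA glucose medium, washed, resuspended and diluted 1:100 in 2% galactose assay medium, pH 6.0. Same strain lacking NS1 served as positive control.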
LmPK inhibitor: LmPK (Leishmania mexicana) enzyme inhibition. Q27686. purified LmPK, Kinase-Glo ATP luminescence, 1 h. Potency, µM (series often up to 57.5 µM), hits mostly inhibitors. 290,000 compounds, 0.37% hits. AID 1721
Target sequence (Q27686 whole entry, looked up): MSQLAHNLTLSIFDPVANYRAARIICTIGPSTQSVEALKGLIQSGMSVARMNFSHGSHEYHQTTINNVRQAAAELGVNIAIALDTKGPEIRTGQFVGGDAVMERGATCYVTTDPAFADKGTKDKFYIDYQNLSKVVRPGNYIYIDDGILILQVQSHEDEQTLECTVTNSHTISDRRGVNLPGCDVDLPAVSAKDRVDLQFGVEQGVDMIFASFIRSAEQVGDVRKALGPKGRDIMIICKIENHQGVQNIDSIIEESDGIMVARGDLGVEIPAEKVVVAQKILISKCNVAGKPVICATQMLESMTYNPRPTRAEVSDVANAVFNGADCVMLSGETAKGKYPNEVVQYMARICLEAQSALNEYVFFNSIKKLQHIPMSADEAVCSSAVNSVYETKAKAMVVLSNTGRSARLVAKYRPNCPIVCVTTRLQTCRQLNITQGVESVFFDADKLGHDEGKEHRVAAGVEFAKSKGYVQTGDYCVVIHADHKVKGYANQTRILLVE
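Purified LmPK (0.1 nM) converted ADP (0.1 mM) to ATP with PEP (0.5 mM) in imidazole buffer pH 7.2 with KCl and MgCl2, 1 h at room temperature. ATP was read by Kinase-Glo luminescence; data normalized to uninhibited and no-enzyme controls.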
CHX counter: counter-screen for Shiga toxin inhibitors: cycloheximide protein synthesis inhibition. cell reporter, cycloheximide protein synthesis inhibition counterscreen. max response, %. 300,000 compounds, 12% hits. AID 2314; in the data active = max response mostly above about 13%, no sharp cut-off; inactive = mostly below about 14%; note: read at 38.3 µM for the half of the compounds with a filed dose
Large screens that a line does not name were inactive. Unless noted, calls come from the whole dose curve; as a rule, active = well fitted curve in the direction sought with a large enough effect; inconclusive = small, poorly fitted or top-dose-only effect, or another doubt; inactive = no such curve, though single readings can be large; an effect the other way counts as inactive or inconclusive.

CO/N=C(/C(=O)N[C@@H]1C(=O)N2C(C(=O)OC(C)OC(C)=O)=C(COC(N)=O)CS[C@H]12)c1ccco1 (some centres undefined)	none (no result: SARS PLP yeast, Shiga inhibitor, NS1 function inh, LmPK inhibitor, CHX counter)
Cc1cc2c(cc(C(=O)OCC(=O)NCc3ccco3)n2C)s1	CHX counter 14.7
O=C(Nc1ccc(Cl)cc1)C1CCN(S(=O)(=O)c2ccc(Br)s2)CC1	none (no result: SARS PLP yeast, Shiga inhibitor, NS1 function inh, LmPK inhibitor, CHX counter)
CC(=O)Nc1nonc1NC(=O)c1ccc(C(C)(C)C)cc1	Shiga inhibitor 57.9, CHX counter 19.7
O=C(OCCOCCN=C1NS(=O)(=O)c2ccccc21)c1ccc(F)cc1	none
CSc1cccc(NC(=O)CNS(=O)(=O)c2ccccc2)c1	none
CCCCOc1ccc(C(=O)N/C(=C/C=C/c2ccccc2)C(=O)O)cc1	none
Cc1cc(C(=O)CN2C(=O)C(=O)N(CC(C)C)C2=O)c(C)n1-c1ccccc1F	CHX counter 16.9
COC(=O)c1cc2c(ccc3ccccc32)oc1=O	none (no result: SARS PLP yeast, Shiga inhibitor, NS1 function inh, LmPK inhibitor, CHX counter)
O=C(Nc1ccccc1C(=O)Nc1ccccn1)c1cc(F)c(F)cc1Cl	none
COc1ccc(C2=NS(=O)(=O)N(C)C(C(=O)Nc3ccc(F)cc3F)=C2)cc1	none
CC(C)N1C(=O)S/C(=C/c2cccnc2)C1=O	CHX counter 19.9
Cc1ccc(C(=O)Nc2ncc3c(Cl)cccc3n2)cc1	LmPK inhibitor 13µM
CCc1ccccc1NC(=O)CN(C)C(=O)c1cccc(S(=O)(=O)N2CCCCCC2)c1	none (no result: Shiga inhibitor, NS1 function inh, LmPK inhibitor, CHX counter)
O=C(O)/C=C/C(=O)NCCc1ccccc1	none (no result: NS1 function inh)
CCCCN(S(=O)(=O)c1ccccc1)S(=O)(=O)c1ccccc1	none
CCOCCCNC(=O)c1ccc(Cn2c(=O)c3cccn3c3cccnc32)cc1	none (no result: SARS PLP yeast, Shiga inhibitor, NS1 function inh, LmPK inhibitor, CHX counter)
CCn1c(=NC(=O)c2ccc(S(=O)(=O)N3CCCCC3)cc2)sc2cccc(OC)c21	none (no result: SARS PLP yeast, Shiga inhibitor, NS1 function inh, LmPK inhibitor, CHX counter)
CCOC(=O)c1ccccc1NC(=O)C1CC(=O)N(C(C)(C)C)C1 (centres undefined)	none (no result: Shiga inhibitor)
O=C(COC(=O)c1ccc2ncsc2c1)NCc1ccc(Cl)cc1	none (no result: Shiga inhibitor, NS1 function inh, LmPK inhibitor, CHX counter)
O=C(NCc1cccc(Cl)c1)c1ccc2c(c1)OCCO2	CHX counter 21 (no result: Shiga inhibitor)
Nc1nc(CSC(=S)N2CCCCC2)nc(Nc2ccccc2)n1	Shiga inhibitor 87, CHX counter 40 (no result: NS1 function inh)
CCC(C)c1ccc(NC(=O)COC(=O)C2=COCCO2)cc1 (centres undefined)	none
CN(CC(=O)NCCc1ccc(F)cc1)Cc1cccs1	CHX counter 28.3 (no result: NS1 function inh)
Cc1ccc(NC(=O)COC(=O)C2=COCCO2)cc1	CHX counter 20.5
CC(=O)c1ccc(NC(=O)CSc2nnc(-c3ccco3)o2)cc1	CHX counter 17
Cc1ccc(C)c(C(=O)COc2ccccc2[N+](=O)[O-])c1	Shiga inhibitor 26, CHX counter 36
C=CCn1c(=O)c(C(=O)Nc2ccccc2S(N)(=O)=O)c(O)c2ccccc21	Shiga inhibitor 73, CHX counter 31
COc1ccccc1NC(=O)Nc1ccc(N2CCOCC2)cc1	Shiga inhibitor 84, CHX counter 51 (no result: NS1 function inh)
Clc1ccc(/C=N/NC(=Nc2ccccc2)c2ccccn2)c(Cl)c1	Shiga inhibitor 124, CHX counter 41
CCN(CC)CC(C)(C)COC(=O)c1oc2ccccc2c1C	Shiga inhibitor 43.5
CCn1c(SCC(=O)c2ccc3c(c2)OCCO3)nnc1C(C)C	CHX counter 19
COc1ccccc1CNc1ccc(Br)cn1	Shiga inhibitor 99, TbPYK inhibitor inconclusive, CHX counter 50
COc1cccc2c1nc(C)c1cc(C)oc12	CHX counter 36
O=C(Nc1cccc(-c2ccc(N3CCCCC3)nn2)c1)c1ccco1	none (no result: Shiga inhibitor, NS1 function inh, LmPK inhibitor, CHX counter)
CC1Cc2cc(S(=O)(=O)NCc3ccccc3)ccc2N1C(=O)C1CCC1 (centres undefined)	none
CN(C)c1ccc(CNC(=O)c2cnc3sc(N4CCCCCC4)nn3c2=O)cc1	none (no result: SARS PLP yeast, Shiga inhibitor, NS1 function inh, LmPK inhibitor, CHX counter)
Cc1nn(Cc2ccccc2)c(C)c1NC(=O)c1cc(C(C)C)on1	none (no result: SARS PLP yeast, Shiga inhibitor, NS1 function inh, LmPK inhibitor, CHX counter)
O=S(=O)(c1ccc(F)cc1)c1nc(-c2ccco2)oc1Nc1ccccc1	Shiga inhibitor 113.7, CHX counter 49.9
CN(C)c1ccc(/C=C2/NC(=O)NC2=O)cc1	Shiga inhibitor active, CHX counter 25
CSc1nsc(SCC(=O)Nc2ccccc2C(N)=O)n1	Shiga inhibitor 38, CHX counter 11
COc1cccc(OCc2cc(C(=O)N(C)C3CCOCC3)no2)c1	none
CCN(CCCNC(=O)c1cc2cc3ccc(C)cc3nc2s1)c1ccccc1	none (no result: SARS PLP yeast, Shiga inhibitor, NS1 function inh, LmPK inhibitor, CHX counter)
O=C1NC(=O)N(Cc2ccccc2)C(=O)/C1=C\N1CCCc2ccccc21	SARS PLP yeast inconclusive, NS1 function inh inconclusive, CHX counter 28
O=C(CSc1ccccn1)N/N=C/c1ccccc1[N+](=O)[O-]	Shiga inhibitor 38, CHX counter 38
N#Cc1c(C(F)(F)F)cc(-c2cccs2)nc1SCc1ccccc1F	none (no result: SARS PLP yeast, Shiga inhibitor, NS1 function inh, LmPK inhibitor, CHX counter)
CCOc1nc(-c2ccccc2)ccc1-c1noc(-c2ccco2)n1	none
Cc1cccc(NC(=O)Nc2cccc(C)n2)n1	Shiga inhibitor 86, CHX counter 20
COc1cccc(-c2nnc(NC(=O)c3ccccc3Br)o2)c1	Shiga inhibitor 66, CHX counter 35
COCCCNC(=S)NNC(=S)Nc1ccccc1	Shiga inhibitor 40, CHX counter 27
O=C1CN(C(=O)/C=C/c2ccc(Cl)cc2Cl)CCN1	Shiga inhibitor 59, CHX counter 34 (no result: NS1 function inh)
Cn1cnnc1SCc1ccc(C(=O)NN)cc1	CHX counter 45
COc1ccc(-n2nnnc2-c2ccc(S(C)(=O)=O)cc2Cl)cc1	none
N/C(=N\OC(=O)c1ccc2ccccc2c1)c1cccc([N+](=O)[O-])c1	Shiga inhibitor active, CHX counter 39
Cc1ccc(-c2cc(C(=O)NCCc3ccccc3)c3ccccc3n2)cc1C	none (no result: SARS PLP yeast, Shiga inhibitor, NS1 function inh, LmPK inhibitor, CHX counter)
Cc1ncsc1CCOC(=O)c1ccc(Cl)cc1	Shiga inhibitor 69, CHX counter 35
Cc1ccc(S(=O)(=O)N2C[C@]3(O)C[C@@H]4C(=O)N(c5ccccc5)C(=O)[C@@H]4C[C@]3(OC(=O)NCc3ccccc3)C2)cc1	none (no result: SARS PLP yeast, Shiga inhibitor, NS1 function inh, LmPK inhibitor, CHX counter)
COc1cccc(NC2=Nc3cccc4cccc2c34)c1	CHX counter 21.4
COc1cccc(NC(=O)c2cc3ccccc3o/c2=N\O)c1	CHX counter 19 (no result: Shiga inhibitor)
Cc1cc(OCc2nc(-c3ccc(NC(=O)c4cccnc4)cc3)no2)ccc1Cl	none
COc1ccc(/C=C/C(=O)Oc2ccc(C)cc2)cc1	none
O=C1C(C=Nc2ccc(F)cc2)=C(O)c2ccccc21	Shiga inhibitor 134, LmPK inhibitor inconclusive, CHX counter 61
COc1cccc(C(=O)Nc2ccc(-c3nnc(-c4ccco4)o3)cc2)c1	CHX counter 17
COc1ccc(-c2nnc(SC(C)C(=O)Nc3cccc(Cl)c3)o2)cc1 (centres undefined)	Shiga inhibitor 66
COc1ccc(C(=O)N/N=C/c2ccccn2)cc1OC	none (no result: NS1 function inh)
COc1ccc(C(=O)NNC(=O)c2ccncc2)cc1	none
Fc1ccc(Nc2nc(-c3ccncc3)cs2)cc1	Shiga inhibitor 80, CHX counter 39

Bioassay records deposited in PubChem by National Center for Advancing Translational Sciences (NCATS).
